# The campaign covered roughly 130,000 compounds. About 350 (0.27%) were called active. This is one part of a sample in which actives are shown more often than they occur. A number with no mark means an inactive call. Cut-off read from the data, not from the text of the source: active = z-score below about -2 (passing the limit was not always enough); inactive = the rest.
# Assay: PubChem AID 504770
# Conditions: E. coli YBA685 rctB-dependent plasmid, OD600 growth, 3 h; hits give low values
row,SMILES,z-score
1,Cc1cc(C(=O)Oc2ccc(C(=O)c3ccc(F)cc3)cc2)on1,-0.2
2,O=c1c(/C=N/O)coc2ccc(Cl)cc12,-3.05 (active)
3,Cc1ccc2c(c1)c1c(n2CC(O)CN2CCCCC2)C(=O)CCC1 (centres undefined),-0.35
4,Cc1ccc(Cn2c(=O)c3ccccc3n3c(SCC4CCCO4)nnc23)cc1 (centres undefined),-0.7
5,COC(F)(C(=O)N1CCOCC1)C(F)(F)F (centres undefined),-0.4
6,CCCc1cc(=O)[nH]c2c1c(C)nn2-c1cccc(F)c1,2.25
7,Cc1ccc2oc(-c3ccccc3C)nc2c1,1.9
8,O=S1(=O)CCN(Cc2cc(F)cc3c2OCOC3)CC1,0.35
9,Cc1c(C(=O)NCc2ccc(OC(C)C)cc2)oc2ccc3c(c12)C=CC(C)(C)O3,0.85
10,CCCN1CCC(NC(=S)Nc2ccc3c(c2)OCO3)CC1,1.7
11,S=C1SCN(CCN2CCOCC2)CN1Cc1ccccc1,-2.95 (active)
12,CCOc1ncccc1C(=O)Nc1ccc2c(c1)OCCO2,-0.25
13,CCCCn1c2nc3ccccc3nc2c2c(N)ncnc21,0.2
14,COc1ccc(CN2CN(C(C)C)CSC2=S)cc1,-1.55
15,CCOC(=O)CN1C=NS(=O)(=O)c2ccccc21,0.4
16,Cc1ccc(NC(=O)Cn2cc3c(n2)CCC(C)C3)c(Cl)c1 (centres undefined),-0.6
17,CCC(=O)N1CCc2cc(Br)cc(S(=O)(=O)NCCN3CCN(c4ccccc4F)CC3)c21,-0.85
18,Cc1cccc(C(=O)Nc2nnc(/N=C/c3ccc(Br)s3)s2)c1,-0.85
19,S=C(Nc1ccccc1)NC1CC2CCCC(C1)N2C1CC1 (centres undefined),-0.5
20,CN1CCC(OC(=O)c2ccc3c(c2)OCCO3)CC1,-0.5
21,O=C(CC(NCc1ccco1)C(=O)O)Nc1cccc(C(F)(F)F)c1 (centres undefined),1.45
22,Cc1nc(N)nc(CSc2ccc(Cl)cc2)n1,1.4
23,O=C1CCC(C2CCC(=O)CC2)CC1,-0.55
24,CC(C)(C)c1ccc(CNCc2ccco2)cc1,0.35
25,CCOC(=O)N1CCN(c2nc(-c3ccccc3)no2)CC1,0
26,CC1(C)COC(Nc2ccc(Cl)c(Cl)c2)=N1,-0.6
27,O=C1C=CC(=O)N1c1ccc(Br)cc1,0.05
28,Cc1cccc(NC2=NC3CS(=O)(=O)CC3S2)c1 (centres undefined),-0.4
29,C=CCN(CC=C)C(=O)COc1ncnc2sccc12,-0.3
